Rows were chosen to be rich in hits. Some 27% of all compounds tested hit in one or more screens of this group.
CYP2C9 inh: inhibitors of human CYP2C9. inhibition, % at 5 µM. 96,000 compounds, 20% hits. CYP2C9 Supersomes, luciferin-H conversion, luminescence. P11712. AID 777;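 active means blocking of liver enzyme CYP2C9 beyond about 50% at 5 µM, limit read from the data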
CYP2C19 inh: inhibitors of human CYP2C19; inhibition, % at 5 µM; 96,000 compounds, 21% hits; CYP2C19 Supersomes, luciferin-H EGE luminescence, 30 min; P33261;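 active means CYP2C19 inhibition above a set limit at 5 µM in the primary screen, cut at about 50% in these data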
Target sequence (P33261 whole entry, looked up): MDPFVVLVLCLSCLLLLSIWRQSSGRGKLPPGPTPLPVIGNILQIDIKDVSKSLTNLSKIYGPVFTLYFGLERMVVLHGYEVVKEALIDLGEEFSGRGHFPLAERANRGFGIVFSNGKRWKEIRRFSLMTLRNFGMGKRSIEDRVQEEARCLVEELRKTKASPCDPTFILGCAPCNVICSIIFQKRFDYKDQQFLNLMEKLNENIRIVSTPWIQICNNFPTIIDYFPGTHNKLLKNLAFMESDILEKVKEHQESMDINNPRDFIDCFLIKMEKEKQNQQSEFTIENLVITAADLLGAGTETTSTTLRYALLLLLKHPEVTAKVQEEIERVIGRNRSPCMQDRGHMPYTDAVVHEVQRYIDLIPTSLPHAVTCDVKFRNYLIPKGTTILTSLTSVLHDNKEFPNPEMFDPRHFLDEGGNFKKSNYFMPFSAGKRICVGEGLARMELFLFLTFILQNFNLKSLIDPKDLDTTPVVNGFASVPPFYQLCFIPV
CYP2C19 act: activators of human cytochrome P450 2C19; activation factor at 5 µM; 96,000 tested, under 10 active; recombinant CYP2C19, luciferin-H EGE luminescence; active compounds read high; 0 = fully inhibited enzyme, 1 = untreated enzyme; AID 1025;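 active means activation factor of at least 2 at 5 µM in the primary screen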
sEH inh: soluble epoxide hydrolase (human) inhibition | inhibition, % at 2 µM | recombinant human sEH enzymatic activity assay | AID 707 | 91,000 compounds, 0.34% hits; in the data active means inhibition above about 80%
CYP2C9 act: increases human cytochrome P450 2C9 activity; 96,000 compounds, 1.4% hits; recombinant CYP2C9, luciferin-H conversion, luminescence; active compounds read high; factor 1 = untreated enzyme, 0 = blocked; activation factor at 5 µM; P11712;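 active means activation factor of 2 or more for CYP2C9 at a 5 µM dose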
sEH act: activators of human soluble epoxide hydrolase; P34913; purified human sEH enzymatic activity, activator screen; activation, % at 2 µM; 91,000 compounds, 0.04% hits; AID 717; in the data active means activation above about 37%
A number is an active result; 0 = inactive; - = not tested or not shown.

SMILES | CYP2C9 inh | CYP2C19 inh | CYP2C19 act | sEH inh | CYP2C9 act | sEH act
Cc1[nH]nc2c1C1(CCN(C(=O)OCc3ccccc3)CC1)C(C#N)=C(N)O2 | 0 | 68 | 0 | - | 0 | -
CC(C)(C)n1ncc(Oc2ccc(Oc3cnn(C(C)(C)C)c(=O)c3Cl)cc2)c(Cl)c1=O | - | - | - | 0 | - | 0
COc1ccc(OC)c2c1sc(=NC(=O)c1ccco1)n2C | 0 | 0 | 0 | 0 | 0 | 0
OCCSc1nc(-c2cccnc2)nc2ccccc12 | 90 | 63 | 0 | 0 | 0 | 0
COc1ccc2nc(SCC(=O)Nc3ccccc3C#N)[nH]c2c1 | 67.1 | 0 | 0 | 0 | 0 | 0
C=CCOC(=O)CCC(=O)Nc1cccc2ccccc12 | 0 | 80 | 0 | - | 0 | -
O=c1[nH]ncc2c3ccccc3n(Cc3ccc(F)cc3)c12 | 72 | 0 | 0 | 0 | 0 | 0
CCC1Oc2ccc(C)cc2N(CC(=O)N2CCN(c3ccc(F)cc3)CC2)C1=O (centres undefined) | 0 | 0 | 0 | 0 | 0 | 0
COc1ccc(CNC(=O)CSc2nc3c(c(=O)n(C)c(=O)n3C)n2C)cc1 | - | - | - | 0 | - | 0
CCOC(=O)C(NC(=O)Cc1ccccc1)(Nc1cc(C)on1)C(F)(F)F (centres undefined) | - | - | - | 0 | - | 0
CCC(C)(C)n1nnnc1C(c1cc2cc(C)ccc2[nH]c1=O)N1CCCc2ccccc21 (centres undefined) | 64 | 0 | 0 | 0 | 0 | 0
C#CCN1C(=O)C(O)(CC(=O)c2ccc3c(c2)OCCO3)c2ccccc21 (centres undefined) | 0 | 77 | 0 | 0 | 0 | 0
CCCc1[nH]nc2c1C1(CCOC1C)C(C#N)=C(N)O2 (centres undefined) | 0 | 0 | 0 | 0 | 0 | 0
CC(C)CC(NS(=O)(=O)c1ccc2c(c1)oc(=O)n2C)C(=O)NCc1cccnc1 (centres undefined) | 0 | 53 | 0 | - | 0 | -
O=C1c2ccccc2C(=O)N1CCCCSc1nnc2c(Cl)cc(Cl)cn12 | 0 | 0 | 0 | 0 | 0 | 0
O=c1c2cc3c(cc2[nH]c(=S)n1CCN1CCOCC1)OCO3 | 0 | 0 | 0 | 0 | 0 | 0
COc1cccc(N(C(=O)Cn2nnc3ccccc32)C(C(=O)NCc2ccco2)c2cccnc2)c1 (centres undefined) | 0 | 79 | 0 | - | 0 | -
CC(CC(=O)Nc1ccc2c(c1)OCCO2)c1ccccc1 (centres undefined) | 0 | 52 | 0 | 0 | 0 | 0
CC(C)CN1CN(S(=O)(=O)c2cccs2)c2nc3ccccc3nc21 | 0 | 0 | 0 | 0 | 0 | 0
Cc1ccc(C2Nc3ccccc3C(=O)N2Cc2ccco2)cc1 (centres undefined) | 86.2 | 0 | 0 | 0 | 0 | 0
Cc1sc(-c2ccncc2)nc1OC(=O)c1ccccc1 | 96 | 99 | 0 | 0 | 0 | 0
Cc1ccc(C(=O)Nc2ccc3c(c2)ncn3C)cc1 | 0 | 0 | 0 | 0 | 0 | 0
COc1ccc(NC(=O)c2ocnc2C)cc1OC | 0 | 0 | 0 | 0 | 0 | 0
O=C(Nc1ccccc1C(=O)N1CCNCC1)c1ccco1 | - | - | - | 0 | - | 0
Cc1ccc(S(=O)(=O)/N=S(/C)c2ccccc2)cc1 (centres undefined) | 0 | 0 | 0 | 0 | 0 | 0
SMILES | CYP2C9 inh | CYP2C19 inh | CYP2C19 act | sEH inh | CYP2C9 act | sEH act
COc1ccc(OC)c(C(C)NC=O)c1 (centres undefined) | 0 | 0 | 0 | 0 | 0 | 0
CCOC(=O)c1cc(-c2ccccc2)n(CCC(=O)NC(C)CC)c1C (centres undefined) | - | - | - | 0 | - | 0
CCOC(=O)Cc1csc(NC(=O)COc2ccc(OC)cc2)n1 | 0 | 0 | 0 | 0 | 0 | 0
CCOc1ccc2c(c1)-c1c(ssc1=S)C(C)(C)N2C | 0 | 0 | 0 | 0 | 0 | 0
Cc1ccc(Oc2ccc(NC(=O)c3ccco3)cc2)cc1 | 58.7 | 56.4 | 0 | - | 0 | -
CN1CCN(CC#CCn2c3ccccc3c3ccccc32)CC1 | 0 | 58.9 | 0 | 0 | 0 | 0
Cc1ccc(C(=O)C2=C(O)C(=O)N(CCCn3ccnc3)C2c2ccc(OC(C)C)cc2)o1 (centres undefined) | 56.8 | 0 | 0 | 0 | 0 | 0
Cn1c(SCCOc2cccc(Cl)c2)nnc1-c1ccncc1 | 0 | 92 | 0 | - | 0 | -
Cc1ccc(NC(=O)CSc2nnc(CCCCCNC(=O)OC(C)(C)C)o2)c(C)c1 | - | - | - | 0 | - | 0
COc1ccc(/C=N/NC(=O)CCc2ccccc2)cc1O | 0 | 0 | 0 | 0 | 0 | 0
O=C(Nc1ccc(F)cc1)c1sccc1SCc1cccc(C(F)(F)F)c1 | 65 | 0 | 0 | 0 | 0 | 0
COc1cc(C2C3C(=O)N(Cc4ccccc4)C(=O)C3ON2c2ccccc2)cc(OC)c1O (centres undefined) | 56.5 | 0 | 0 | 0 | 0 | 0
O=C(c1ccco1)N1CCN(C(=O)c2ccccc2OC(=O)C23CC4CC(CC(C4)C2)C3)CC1 | 65 | 79 | 0 | 0 | 0 | 0
Cc1c(C(=O)N(C)Cc2ccccc2)oc2ccc(S(=O)(=O)N3CCCC3)cc12 | 95 | 0 | 0 | 0 | 0 | 0
Cn1cc([N+](=O)[O-])c(C(=O)Nc2ccn(Cc3c(F)c(F)cc(F)c3F)n2)n1 | 0 | 0 | 0 | 0 | 0 | 0
CCOc1ccc(-c2[nH]ncc2Oc2ccccc2OCC)c(O)c1 | 88 | 90 | 0 | 0 | 0 | 0
COC(=O)c1onc(-c2c(C)cc(C)cc2C)c1C(=O)OC | 0 | 0 | 0 | 0 | 0 | 0
Cc1ccc(Oc2ccccc2/C=C/C(=O)O)cc1 | 0 | 0 | 0 | - | 0 | -
CCOC(=O)CC(=O)CSc1nc2c(C)c(C)ccc2cc1C | 54 | 61 | 0 | 0 | 0 | 0
COc1ccc(NS(=O)(=O)c2cc(OC)ccc2NC(=O)c2cc(C)oc2C)cc1 | 0 | 91.3 | 0 | 0 | 0 | 0
Cc1cccc(N2CCN(C(=O)c3ccc(CS(=O)(=O)c4ccccc4C)o3)CC2C)c1 (centres undefined) | 84.5 | 57.5 | 0 | 0 | 0 | 0
Cc1ccc(NC(=O)Cn2c(CCC(=O)O)ccc2-c2cccs2)cc1 | 0 | 0 | 0 | 0 | 0 | 0
O=C(CSc1ccc2ccccc2c1)Nc1ccncc1 | 95.3 | 96.8 | 0 | 0 | 0 | 0
c1ccc(OCCCc2nc(-c3ccccn3)no2)cc1 | 0 | 80.5 | 0 | 0 | 0 | 0
COC(=O)c1cccc(NC(=O)c2nn(C)c(=O)c3ccccc23)c1 | 55 | 0 | 0 | - | 0 | -
SMILES | CYP2C9 inh | CYP2C19 inh | CYP2C19 act | sEH inh | CYP2C9 act | sEH act
COc1ccccc1NC(=O)CN(c1ccc(C)cc1)S(=O)(=O)c1c(C)n[nH]c1C | 96 | 70 | 0 | 0 | 0 | 0
C=CCn1c(SCC(=O)C(C)(C)C)nnc1-c1cccs1 | 0 | 76 | 0 | 0 | 0 | 0
COC(=O)c1c(C)[nH]c(C(=O)CSc2nnnn2-c2ccccc2)c1C | 0 | 0 | 0 | 0 | 0 | 0
CCOC(=O)c1[nH]c(COC(=O)CCCOc2ccccc2)c(C(=O)OCC)c1C | 80 | 0 | 0 | - | 0 | -
CC(C)C1Oc2ccccc2N(CC(=O)NCCCN2C(C)CCCC2C)C1=O (centres undefined) | 0 | 0 | 0 | - | 0 | -
CCCCN(CCCC)C(=O)/C=C/c1cccc([N+](=O)[O-])c1 | 60 | 72 | 0 | 0 | 0 | 0
CCN1CCN(C(c2ccccc2OC)c2nnnn2C2CCCCC2)CC1 (centres undefined) | 0 | 0 | 0 | 0 | 0 | 0
Cc1ccccc1OCC(=O)N(Cc1ccc(N(C)C)cc1)C1CCS(=O)(=O)C1 (centres undefined) | 0 | 0 | 0 | 0 | 0 | 0
COc1ccc(-c2cc(C(F)(F)F)n3ncc(C(=O)NCc4ccco4)c3n2)cc1 | 54.3 | 50.6 | 0 | 0 | 0 | 0
COc1ccc(Cl)cc1C(=O)NNC(=S)NC(=O)c1cc(-c2ccccc2)nc2ccccc12 | 0 | 0 | 0 | 0 | 0 | 0
N#C/C(C(=O)Oc1ccccc1)=C1\C=Cc2ccccc2N1 | 0 | 0 | 0 | 0 | 0 | 0

Screening data as filed in PubChem.
